# The campaign covered roughly 420,000 compounds. About 50,000 (12%) were called active. A call without a number means that no potency is given here. Another 26% or so got no clear call; they are omitted. Calls follow the shape of the dose curve; as a rule, active = well fitted inhibition curve with a large enough effect; inconclusive = small, poorly fitted or top-dose-only effect; inactive = flat fitted curve, though single readings scatter. The sample as a whole holds a higher share of actives than the screen did.
# Assay: qHTS for Inhibitors of human tyrosyl-DNA phosphodiesterase 1 (TDP1): qHTS in cells in presence of CPT; also: nearly all actives have a fitted effect of over 55% in size
# Settings: chicken DT40 Tdp1-/-;hTDP1 cells + 20 nM CPT, ATP luminescence, 48 h; series mostly up to 46.2 µM
# In short: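 Chicken DT40 Tdp1-/- cells complemented with human TDP1, 400 cells/well, exposed to compounds plus 20 nM camptothecin for at least 48 h at 37 C; viability read as ATP content by CellTiter-Glo luminescence.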
# Potency is read from the fitted curve at half-maximal effect.
row,SMILES,Potency
1,Cc1c(CN2CCC(C)CC2)c(=O)n(-c2ccccc2)n1C,inactive
2,Cc1ccccc1C(=O)N1CCN(c2ccc(NC(=O)c3cccs3)cc2)CC1,18.4 µM (active)
3,COc1ccc(C2C(C(C)=O)=C(O)C(=O)N2CCc2c[nH]c3ccccc23)cc1 (stereo unspecified),inactive
4,O=C(c1cc2ccccc2o1)N1CCN(c2cccc(C(F)(F)F)c2)CC1,inactive
5,CCOC(=O)c1cc2cc3ccccc3cc2oc1=O,inactive
6,CCn1cc(CN2CCC(C(=O)Nc3cccc(-c4cccc(Cl)c4)c3)CC2)c(C)n1,13 µM (active)
7,CC1CC2=C(CC1/C=N/NC(N)=S)C(C)(C)CCC2 (stereo unspecified),4.11 µM (active)
8,CCCC[C@H]1COCCS(=O)(=O)N1Cc1cccc(Cl)c1,inactive
9,CO[C@]1(NC(=O)CSC(F)F)C(=O)N2C(C(=O)O)=C(CSc3nnnn3CCO)CO[C@H]21,inactive
10,O=C(COc1ccc(F)cc1)N(CC1=CCS(=O)(=O)C1)c1ccccc1,inactive
11,COc1ccc(-c2c(C#N)cnc(C)c2C)c(O)c1OC,inactive
12,O=C(C1CCN(Cc2ccc(Cl)cc2)CC1)N1CCN(Cc2ccc3c(c2)OCO3)CC1,23.1 µM (active)
13,Cc1ccc(S(=O)(=O)n2nc(C)c(S(=O)(=O)N3CCCCCC3)c2C)cc1,inactive
14,COc1ccc(C2/C(=C(/O)c3ccccc3)C(=O)C(=O)N2C)c(OC)c1 (stereo unspecified),inactive
15,CC(=O)c1ccc(N2CCN(S(=O)(=O)c3ccc4c(c3)CC(=O)N4C)CC2)cc1,inactive
16,CSc1ccc(S(=O)(=O)N2CCC(C(=O)NCc3ccncc3)CC2)cc1,inactive
17,COc1cccc(NC(=O)CSc2nnc(C3CCCCC3)n2N)c1,inactive
18,CCOC(=O)c1ccc(NC2Nc3cc(C)nn3S2)cc1 (stereo unspecified),inactive
19,Cc1cccc(C)c1OCC(=O)NC(Cc1c[nH]c2ccccc12)C(=O)O (stereo unspecified),inactive
20,COc1ccc2cc(C(=O)NCC3CCCO3)[nH]c2c1 (stereo unspecified),inactive
21,COc1ccc(NC(=O)C2Cc3c(-c4ccc5c(c4)OCO5)ccnc3O2)cn1 (stereo unspecified),4.11 µM (active)
22,COc1cc(NC(=O)CCNC(=O)Cn2ccc3ccccc3c2=O)cc(OC)c1OC,inactive
23,O=C(CN1CCCCC1)Nc1ccccc1C(=O)NC1CC1,inactive
24,COc1ccc(Cl)cc1NC(=O)NCC1CCN(Cc2ccccc2F)CC1,inactive
25,O=c1[nH]c(/C=C\c2cccc(C(F)(F)F)c2)nc(O)c1[N+](=O)[O-],inactive
26,O=C(O)c1ccc(OCC2CCCO2)cc1 (stereo unspecified),inactive

row,SMILES,Potency
1,CC(CCn1cccn1)NC(=O)CCc1nnc(CCc2ccccc2)o1 (stereo unspecified),inactive
2,CC(C)c1ccc(NS(=O)(=O)c2ccc3[nH]cc(C(=O)NC4CCCC4)c(=O)c3c2)cc1,inactive
3,CCCCN1C(=O)C(CC(=O)NC(c2ccccc2)c2ccccc2)CC(C(=O)N2CCOCC2)=C1C (stereo unspecified),inactive
4,Oc1ccc(N=Nc2nccs2)c(O)c1,10.3 µM (active)
5,C=CCn1c(SCC(=O)NC)nnc1C12CC3CC(CC(C3)C1)C2,inactive
6,CC1(C)NC(=O)N(CC(=O)N2CCN(S(=O)(=O)c3ccccc3F)CC2)C1=O,inactive
7,O=c1[nH]c(CCl)nc2cc(-c3ccc(Cl)cc3)sc12,5.17 µM (active)
8,NC(=O)c1ccsc1NC(=O)COC(=O)COc1ccc(C=O)cc1,inactive
9,Nc1c(C(=O)OCC(=O)Nc2ccc(OC(F)F)cc2)[nH]c(=O)[nH]c1=O,inactive
10,COc1ccc(CC(=O)Nc2ccccc2NC(=O)c2ccco2)cc1OC,inactive
11,COc1ccc2[nH]cc(CCNc3cc(-c4ccccc4CN(C)C)ncn3)c2c1,inactive
12,COCCN1C(=O)N[C@@H](c2ccccc2)C(C(=O)OC)=C1C,inactive
13,O=C1CCN(Cc2ccc([N+](=O)[O-])cc2)CCN1[C@H](CO)Cc1ccccc1,inactive
14,COC(=O)c1sc2ncccc2c1-n1c(C)ccc1C,inactive
15,CCOCCc1nn2c(=O)cc(CSCC(=O)Nc3cccc(C)c3C)nc2s1,inactive
16,COc1ccc(S(=O)(=O)NCC(c2ccco2)N2CCOCC2)cc1 (stereo unspecified),inactive
17,O=S(=O)(c1cccc(C(F)(F)F)c1)N1CCN(c2nc(-c3cccs3)nc3ccccc23)CC1,inactive
18,COc1ccc2c(CC(=O)OCC(=O)NC(N)=O)coc2c1,inactive
19,CC(=O)N1c2ccc(S(=O)(=O)N3CCC(C(=O)NCc4ccc(F)cc4)CC3)cc2CC1C (stereo unspecified),inactive
20,NS(=O)(=O)c1ccc(CCNC(=O)CN2C(=O)c3ccccc3S2(=O)=O)cc1,inactive
21,Cc1ccc(-c2cc(C(=O)N/N=C/C=C/c3ccco3)c3ccccc3n2)cc1C,8.2 µM (active)
22,CCOC(=O)COn1c(=O)c(-c2ccc(OCC)cc2)[n+]([O-])c2ccccc21,inactive
23,Cc1ccc(/C=N/NC(=O)c2sccc2OCc2ccc(F)cc2)cc1,16.4 µM (active)
24,COc1cccc(NC(=O)N2CCC(NC(=O)C(Cc3cccc(C)c3)NC(C)=O)CC2)c1 (stereo unspecified),inactive
25,CNc1cnc(-c2cc(OC)c(OC)c(OC)c2)cn1,inactive
26,CCOc1ccc(CNC(=O)c2ccc3c(c2)nnn3C2CCCC2)cc1,inactive

row,SMILES,Potency
1,COc1ccc(S(=O)(=O)n2nc(C)c(S(=O)(=O)N3CCOCC3)c2C)cc1,inactive
2,O=C(COc1ccccc1F)NC1CC1,inactive
3,Cc1cc(C)n2nc(C(=O)N3CCN(Cc4ccc5c(c4)OCO5)CC3)nc2n1,inactive
4,CC1=C(C(=O)OCc2ccc(C)cc2)C(c2c(Cl)cccc2Cl)CC(=O)N1 (stereo unspecified),inactive
5,COc1ccc(CCNS(=O)(=O)c2ccc(F)cc2)cc1OC,inactive
6,Cc1nnc2n1N=C(c1ccccc1)CS2,inactive
7,Cc1cc2oc(=O)cc(CN3CCN(S(=O)(=O)c4cccs4)CC3)c2cc1C(C)C,23.1 µM (active)
8,CC(=O)c1sc(N)nc1C,inactive
9,COc1ccc(C2CC(=O)NC(=O)C2)cc1,inactive
10,O=C(OCc1cn([C@@H]2C[C@H](c3ccc(Cl)cc3)N(Cc3cccs3)C[C@H]2O)nn1)c1ccccc1,inactive
11,CCNc1nc(NCC)nc(N/N=C/c2ccc(O)c(OC)c2)n1,inactive
12,CN(C)CCn1c2c(c(SCC(=O)Nc3ccccc3C(F)(F)F)nc1=O)CCCC2,inactive
13,CCOC(=O)/C=c1\s/c(=C\c2ccc(C#N)cc2)c(=O)n1CC(=O)Nc1cccc(C)c1C,1.3 µM (active)
14,O=C(COc1ccccc1Cl)Nn1cnnc1,inactive
15,COc1cc(CN(C(=O)c2ccccc2Br)c2ccccn2)cc(OC)c1OC,18.4 µM (active)
16,O=c1oc2ccccc2c(CNc2ccccc2)c1[N+](=O)[O-],inactive
17,CCc1ccc(NC(=O)CN2C(=O)CSC2=O)cc1,inactive
18,O=C(NCc1ccncc1)C(=O)NCC1OCCN1S(=O)(=O)c1ccc(Br)cc1 (stereo unspecified),inactive
19,CCOC(=O)c1sc(=S)n(-c2cccc(OC)c2)c1N,35.5 µM (active)
20,Cc1ccccc1OCCC(=O)OCC(=O)NCCc1ccc(S(N)(=O)=O)cc1,inactive
21,C/C(=N\NC(=O)c1cc(-c2ccc(O)cc2)nc2ccccc12)c1cccnc1,20.6 µM (active)
22,COCCNc1ncnc2c1ncn2[C@H]1CN(Cc2ccc(OC)cc2)C[C@@H](CO)O1,inactive
23,O=C(NC(=S)N1CCCCC1c1cccnc1)c1ccccc1 (stereo unspecified),inactive
24,O=C(NC1CC(=O)N(c2ccccc2)C1)c1ccco1 (stereo unspecified),inactive
25,CN(C(=O)CSc1nnc(-c2ccc(C(C)(C)C)cc2)n1C)C1CCS(=O)(=O)C1 (stereo unspecified),inactive
26,CN(Cc1ccccc1)C(=O)CCS(=O)(=O)c1cc(Br)cc2c1N(C(=O)C1CC1)CC2,13 µM (active)

row,SMILES,Potency
1,CCOC(=O)c1ccccc1NC(=O)COC(=O)CCC(=O)N1CCOCC1,inactive
2,O=C(COC(=O)/C=C/c1ccc(OC(F)F)cc1)NC1CCCCC1,inactive
3,O=C(NCc1nnc(SCC(=O)N2CCCCCC2)o1)c1ccc(F)cc1,inactive
4,COc1ccc(S(=O)(=O)N2CCCC(C(=O)Nc3ccc(NC(=O)c4ccccn4)cc3)C2)cc1 (stereo unspecified),7.31 µM (active)
5,COc1ccc2oc(=O)c(-c3cn4c(n3)sc3cc(OC)ccc34)cc2c1,inactive
6,Nc1cc(=O)c2[nH]cnc2[nH]1,inactive
7,C=CCn1c(SCc2c(C)noc2C)nc2sc3c(c2c1=O)CCC(C)C3 (stereo unspecified),14.6 µM (active)
8,CC1=C(C(=O)N2CCOCC2)CC(CC(=O)NCCCN(C)C)C(=O)N1Cc1ccc(C(C)(C)C)cc1 (stereo unspecified),inactive
9,COc1ccc(C(=O)OCC(=O)Nc2cc(C)on2)cc1F,inactive
10,CC(C)OC(=O)CC(=O)CC(O)c1cccc([N+](=O)[O-])c1 (stereo unspecified),inactive
11,CCOC1=C2CN(S(=O)(=O)c3ccc(C)cc3)[C@H](c3cccs3)C[C@H]2[C@H]2C(=O)N(c3ccccc3)C(=O)[C@H]2C1,inactive
12,FC(F)(F)c1ccc2nnc(-c3c(Cl)cccc3Cl)n2c1,inactive
13,CCOc1ccc(NC(=O)CN(C)C(=O)Cc2sc(C)nc2-c2ccc(F)cc2)cc1OCC,inactive
14,CCc1ccc(-c2nn(-c3ccccc3)cc2CSC(=N)N)cc1,16.4 µM (active)
15,CCOC(=O)c1cccc(NC(=O)CCc2nnc3ccc(N4CCOCC4)nn23)c1,inactive
16,CCc1cccc(-n2nnc(-c3nsc(NC(=O)c4ccc(C)cc4)n3)c2C)c1,9.2 µM (active)
17,CNC(=O)N1c2ccccc2C=Cc2ccccc21,inactive
18,CCN(CC(=O)NCc1ccc(Cl)cc1)C(=O)c1c(C)noc1C,inactive
19,CCc1ccccc1N1C(=O)CN(S(=O)(=O)CC)CC1(C)C(=O)NC1CCCCC1 (stereo unspecified),inactive
20,CC(C)CCC(=O)Nc1cc(S(=O)(=O)N2CCOCC2)ccc1N1CCCC1,inactive
21,COc1ccc(Cl)cc1S(=O)(=O)N1CCN(CC(=O)C(C)(C)C)CC1,inactive
22,Cc1ccc(N2C(=O)CC(N3CCSCC3)C2=O)c(C)c1 (stereo unspecified),inactive
23,O=C(Nc1nc(-c2ccncc2)cs1)C1COc2ccccc2O1 (stereo unspecified),20.6 µM (active)

# Reference: PubChem BioAssay AID686979 (National Center for Advancing Translational Sciences (NCATS), 2013)
